PubChem BioAssay AID1159580 (chemical genetic matrix, 2015)
Values joined by “and” are separate entries in the source; they are usually repeats but may differ in a detail not shown here. Identical values can stand only once. Out of some 5,500 compounds screened, about 2,000 (36%) were called active. Roughly 18% stayed inconclusive and do not appear here. Rule as the data show it: active = normalized growth mostly below about 0.91 (no sharp cut-off); inconclusive = no clear call, values can overlap the other calls; inactive = mostly above about 0.92. The list shows a part of the results.

Assay: chemical genetic growth profiling, strain panel (AID 1159580);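 also: tested at 20 µM; growth read once vehicle control cultures reached saturation at 30 °C; 1 = growth at the plate median or of vehicle wells; lower values mean less growth of the strain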
Settings: growth OD

Measured: normalized growth

O=C1CCCN1CC#CCN1CCCC1
inactive: S. cerevisiae deletion strains, locus YJR075W, strain HOC1, active compounds read low 0.988 and 1 | S. cerevisiae deletion strains, locus YKL009W, strain mrt4, active compounds read low 1.02 and 1.05 | S. cerevisiae deletion strains, locus YKL068W, active compounds read low 1 | S. cerevisiae deletion strains, locus YKL085W, strain MDH1 (second series), active compounds read low 1.02 | S. cerevisiae deletion strains, locus YKL085W, strain MDH1, active compounds read low 1.02 | S. cerevisiae deletion strains, locus YKL160W, strain elf1, active compounds read low 1.02 | S. cerevisiae deletion strains, locus YKL190W, strain CNB1, active compounds read low 0.989 and 1.02 | S. cerevisiae deletion strains, locus YKR001C, strain vps1, active compounds read low 1.01 and 1.02 | S. cerevisiae deletion strains, locus YKR026C, strain gcn3, active compounds read low 1.02 | S. cerevisiae deletion strains, locus YKR091W, strain srl3, active compounds read low 1.02 | S. cerevisiae deletion strains, locus YLL001W, strain dnm1, active compounds read low 1.02 | S. cerevisiae deletion strains, locus YLL026W, active compounds read low 1.01 | S. cerevisiae deletion strains, locus YLL041C, strain sdh2, active compounds read low 1.02 | S. cerevisiae deletion strains, locus YLR027C, strain aat2, active compounds read low 1.02 | S. cerevisiae deletion strains, locus YLR039C, strain RIC1, active compounds read low 1.03 and 1.01 | S. cerevisiae deletion strains, locus YLR058C, strain SHM2, active compounds read low 1.01 | S. cerevisiae deletion strains, locus YLR102C, strain apc9, active compounds read low 1.01 and 1.02 | S. cerevisiae deletion strains, locus YLR113W, strain HOG1, active compounds read low 1.04 | S. cerevisiae deletion strains, locus YLR221C, strain rsa3, active compounds read low 1 | S. cerevisiae deletion strains, locus YLR258W, strain gsy2, active compounds read low 1.02 | S. cerevisiae deletion strains, locus YLR262C, strain YPT6 (second series), active compounds read low 1.03 | S. cerevisiae deletion strains, locus YLR262C, strain YPT6, active compounds read low 1.05 and 1.02 | S. cerevisiae deletion strains, locus YLR268W, strain sec22, active compounds read low 1.02 and 0.991 | S. cerevisiae deletion strains, locus YLR320W, strain mms22, active compounds read low 1.02 | S. cerevisiae deletion strains, locus YLR330W, strain CHS5, active compounds read low 1 and 1.01 | S. cerevisiae deletion strains, locus YLR342W, strain FKS1 (second series), active compounds read low 1.02 and 1.06 | S. cerevisiae deletion strains, locus YLR342W, strain FKS1, active compounds read low 1.02 | S. cerevisiae deletion strains, locus YLR357W, strain rsc2, active compounds read low 1.05 | S. cerevisiae deletion strains, locus YLR370C, strain arc18, active compounds read low 1.02 | S. cerevisiae deletion strains, locus YLR371W, strain rom2, active compounds read low 0.994 and 1.03 | S. cerevisiae deletion strains, locus YLR384C, strain iki3, active compounds read low 1.03 | S. cerevisiae deletion strains, locus YLR418C, strain cdc73, active compounds read low 1.05 and 0.979 | S. cerevisiae deletion strains, locus YML016C, strain PPZ1, active compounds read low 1.01 | S. cerevisiae deletion strains, locus YML032C, strain rad52, active compounds read low 1.01 and 1.04 | S. cerevisiae deletion strains, locus YML120C, strain ndi1, active compounds read low 1.03 | S. cerevisiae deletion strains, locus YML124C, strain tub3, active compounds read low 1 | S. cerevisiae deletion strains, locus YMR058W, strain fet3, active compounds read low 1.03 | S. cerevisiae deletion strains, locus YMR078C, strain ctf18, active compounds read low 1.03 and 1.02 | S. cerevisiae deletion strains, locus YMR125W, strain sto1, active compounds read low 1.04 | S. cerevisiae deletion strains, locus YMR129W, active compounds read low 1.03 | S. cerevisiae deletion strains, locus YMR205C, strain PFK2, active compounds read low 1.02 | S. cerevisiae deletion strains, locus YMR223W, strain ubp8, active compounds read low 1.02 and 1.03 | S. cerevisiae deletion strains, locus YMR231W, strain pep5, active compounds read low 1.03 | S. cerevisiae deletion strains, locus YMR263W, strain SAP30, active compounds read low 1.01 | S. cerevisiae deletion strains, locus YMR307W, strain GAS1, active compounds read low 1 and 0.983 | S. cerevisiae deletion strains, locus YNL067W, strain RPL9B, active compounds read low 0.998 and 1.01 | S. cerevisiae deletion strains, locus YNL071W, strain lat1, active compounds read low 1.02 | S. cerevisiae deletion strains, locus YNL128W, strain TEP1, active compounds read low 1.01 | S. cerevisiae deletion strains, locus YNL153C, strain GIM3, active compounds read low 1.03 and 0.992 | S. cerevisiae deletion strains, locus YNL175C, strain NOP13, active compounds read low 0.992 | S. cerevisiae deletion strains, locus YNL183C, strain NPR1, active compounds read low 0.999 | S. cerevisiae deletion strains, locus YNL197C, strain WHI3, active compounds read low 0.986 | S. cerevisiae deletion strains, locus YNL209W, strain ssb2, active compounds read low 1.02 | S. cerevisiae deletion strains, locus YNL224C, strain SQS1, active compounds read low 1.01 | S. cerevisiae deletion strains, locus YNL233W, strain BNI4, active compounds read low 0.993 and 0.996 | S. cerevisiae deletion strains, locus YNL248C, strain rpa49, active compounds read low 1.03 | S. cerevisiae deletion strains, locus YNL250W, strain rad50, active compounds read low 1.02 and 1.01 | S. cerevisiae deletion strains, locus YNL271C, strain bni1, active compounds read low 1.01 and 1.03 | S. cerevisiae deletion strains, locus YNL298W, strain CLA4, active compounds read low 1.03 | S. cerevisiae deletion strains, locus YNL307C, strain MCK1, active compounds read low 1.02 and 1.03 | S. cerevisiae deletion strains, locus YNL322C, strain KRE1 (second series), active compounds read low 1.02 | S. cerevisiae deletion strains, locus YNL322C, strain KRE1, active compounds read low 1 and 1.01 | S. cerevisiae deletion strains, locus YNR049C, strain mso1, active compounds read low 1.02 | S. cerevisiae deletion strains, locus YNR052C, strain pop2, active compounds read low 1.01 and 1.04 | S. cerevisiae deletion strains, locus YOL006C, strain TOP1, active compounds read low 1.03 and 1.04 | S. cerevisiae deletion strains, locus YOL012C, strain htz1 0.71 and 1.25 | S. cerevisiae deletion strains, locus YOL147C, strain pex11, active compounds read low 1.01 | S. cerevisiae deletion strains, locus YOR001W, strain rrp6, active compounds read low 1.04 | S. cerevisiae deletion strains, locus YOR061W, strain CKA2, active compounds read low 1.01 | S. cerevisiae deletion strains, locus YOR069W, strain VPS5, active compounds read low 1 and 1.01 | S. cerevisiae deletion strains, locus YOR070C, strain gyp1, active compounds read low 1.02 | S. cerevisiae deletion strains, locus YOR080W, strain dia2, active compounds read low 1.03 | S. cerevisiae deletion strains, locus YOR083W, strain WHI5 (second series), active compounds read low 1.02 | S. cerevisiae deletion strains, locus YOR083W, strain WHI5, active compounds read low 1.02 | S. cerevisiae deletion strains, locus YOR106W, strain vam3, active compounds read low 1.05 | S. cerevisiae deletion strains, locus YOR136W, strain idh2, active compounds read low 1.01 and 1.02 | S. cerevisiae deletion strains, locus YOR144C, strain elg1, active compounds read low 1 and 1.01 | S. cerevisiae deletion strains, locus YOR184W, strain ser1, active compounds read low 1.04 and 1.05 | S. cerevisiae deletion strains, locus YOR231W, strain MKK1, active compounds read low 1.06 | S. cerevisiae deletion strains, locus YOR265W, strain rbl2, active compounds read low 1.02 | S. cerevisiae deletion strains, locus YOR270C, strain vph1, active compounds read low 1.08 | S. cerevisiae deletion strains, locus YOR290C, strain snf2, active compounds read low 1.02 | S. cerevisiae deletion strains, locus YOR316C, strain cot1, active compounds read low 1.01 | S. cerevisiae deletion strains, locus YPL051W, strain arl3, active compounds read low 1.02 | S. cerevisiae deletion strains, locus YPL055C, strain LGE1, active compounds read low 0.986 and 1.01 | S. cerevisiae deletion strains, locus YPL078C, strain atp4, active compounds read low 1.04 | S. cerevisiae deletion strains, locus YPL106C, strain sse1, active compounds read low 1.02 | S. cerevisiae deletion strains, locus YPL240C, strain hsp82, active compounds read low 1.03 | S. cerevisiae deletion strains, locus YPL241C, strain CIN2, active compounds read low 1 and 1.01 | S. cerevisiae deletion strains, locus YPL256C, strain CLN2, active compounds read low 1.02 | S. cerevisiae deletion strains, locus YPR119W, strain clb2, active compounds read low 1.01 | S. cerevisiae deletion strains, locus YPR141C, strain kar3, active compounds read low 1.01 | S. cerevisiae deletion strains, locus YPR163C, strain tif3, active compounds read low 1.02 and 1 | S. cerevisiae deletion strains, locus YPR167C, strain met16, active compounds read low 1.02 and 1.03 | S. cerevisiae deletion strains, strain wtn01, active compounds read low 1.03 and 1.02 | S. cerevisiae strains, strain wild type, active compounds read low 1 and 1.01
